Tests used:
Assay in all cases: log2 ratio of Biotin-Ahx-Ub-VS probe labelling (fragment/DMSO); higher = less target engagement (more negative = stronger competition), active = hit call of the paper (q ≤ 0.05, log2 ratio ≤ -1)
Details in all cases: compound concentration: 200 uM; treatment time: 3 h
USP42 = target: T1, USP42 (UniProt Q9H9J4)
T1 sequence (whole entry): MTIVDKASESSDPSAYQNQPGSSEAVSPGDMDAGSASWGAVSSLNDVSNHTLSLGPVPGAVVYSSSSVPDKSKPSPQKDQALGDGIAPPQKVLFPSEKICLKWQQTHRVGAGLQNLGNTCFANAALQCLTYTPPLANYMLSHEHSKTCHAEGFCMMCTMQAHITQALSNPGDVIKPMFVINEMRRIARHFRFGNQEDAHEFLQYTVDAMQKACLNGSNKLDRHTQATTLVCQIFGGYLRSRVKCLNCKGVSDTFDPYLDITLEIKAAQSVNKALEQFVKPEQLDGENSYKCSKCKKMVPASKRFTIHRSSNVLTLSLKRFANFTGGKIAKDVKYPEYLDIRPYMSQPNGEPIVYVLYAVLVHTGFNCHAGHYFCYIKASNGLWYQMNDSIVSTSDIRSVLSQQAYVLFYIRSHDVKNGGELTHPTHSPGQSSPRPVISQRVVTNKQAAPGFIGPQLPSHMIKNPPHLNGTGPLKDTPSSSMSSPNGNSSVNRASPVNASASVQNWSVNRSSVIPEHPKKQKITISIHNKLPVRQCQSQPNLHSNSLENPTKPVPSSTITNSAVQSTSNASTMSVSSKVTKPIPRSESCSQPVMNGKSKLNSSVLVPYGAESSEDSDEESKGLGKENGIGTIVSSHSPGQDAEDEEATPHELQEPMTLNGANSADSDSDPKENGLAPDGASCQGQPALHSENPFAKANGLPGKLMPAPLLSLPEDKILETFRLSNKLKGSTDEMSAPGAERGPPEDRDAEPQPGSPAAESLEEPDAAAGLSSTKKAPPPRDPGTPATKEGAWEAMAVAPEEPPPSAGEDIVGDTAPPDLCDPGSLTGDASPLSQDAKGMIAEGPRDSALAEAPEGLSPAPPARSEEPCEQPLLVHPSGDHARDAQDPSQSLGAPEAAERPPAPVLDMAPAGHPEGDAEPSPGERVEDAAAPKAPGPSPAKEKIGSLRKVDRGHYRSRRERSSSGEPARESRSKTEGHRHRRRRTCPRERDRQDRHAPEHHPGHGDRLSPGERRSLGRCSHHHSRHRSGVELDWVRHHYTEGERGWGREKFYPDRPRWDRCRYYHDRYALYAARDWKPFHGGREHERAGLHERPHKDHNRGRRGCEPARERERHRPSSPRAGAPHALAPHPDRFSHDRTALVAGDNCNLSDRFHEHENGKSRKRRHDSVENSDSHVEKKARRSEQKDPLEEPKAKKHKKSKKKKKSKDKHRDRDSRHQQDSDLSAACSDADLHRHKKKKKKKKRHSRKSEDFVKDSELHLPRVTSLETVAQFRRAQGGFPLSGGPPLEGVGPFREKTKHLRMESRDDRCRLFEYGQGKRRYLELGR
How it was run: (§1)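 Labelling with Biotin-Ahx-Ub-VS (0.5 µM final, 1 h) followed a 3 h triplicate treatment of HEK293T lysate (495 µg per sample, Tris/CHAPS/IGEPAL buffer with protease inhibitors) with fragment at 200 µM or vehicle. Labelled DUBs were NeutrAvidin-enriched, digested with LysC and trypsin, and run by diaPASEF LC-MS/MS. The values, average log2 fragment/vehicle ratios by unpaired t-test, come from global-median-normalised Spectronaut label-free quantities. Proteins with ≥2 unique peptides were used.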

USP46 = USP46 (UniProt P62068)
USP46, sequence (P62068 whole entry): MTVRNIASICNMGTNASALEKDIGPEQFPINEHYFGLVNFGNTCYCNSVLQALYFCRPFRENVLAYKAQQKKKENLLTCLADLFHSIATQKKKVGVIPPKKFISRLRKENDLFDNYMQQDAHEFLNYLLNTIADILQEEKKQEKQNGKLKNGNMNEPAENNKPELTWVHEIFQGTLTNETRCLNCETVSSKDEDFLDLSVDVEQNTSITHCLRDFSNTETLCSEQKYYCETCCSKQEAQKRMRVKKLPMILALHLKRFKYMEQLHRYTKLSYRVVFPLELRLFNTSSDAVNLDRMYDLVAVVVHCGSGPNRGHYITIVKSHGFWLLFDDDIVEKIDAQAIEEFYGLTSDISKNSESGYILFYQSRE
How it was run: as §1

USP47 = target: T2, USP47 (UniProt Q96K76)
T2 sequence (whole entry): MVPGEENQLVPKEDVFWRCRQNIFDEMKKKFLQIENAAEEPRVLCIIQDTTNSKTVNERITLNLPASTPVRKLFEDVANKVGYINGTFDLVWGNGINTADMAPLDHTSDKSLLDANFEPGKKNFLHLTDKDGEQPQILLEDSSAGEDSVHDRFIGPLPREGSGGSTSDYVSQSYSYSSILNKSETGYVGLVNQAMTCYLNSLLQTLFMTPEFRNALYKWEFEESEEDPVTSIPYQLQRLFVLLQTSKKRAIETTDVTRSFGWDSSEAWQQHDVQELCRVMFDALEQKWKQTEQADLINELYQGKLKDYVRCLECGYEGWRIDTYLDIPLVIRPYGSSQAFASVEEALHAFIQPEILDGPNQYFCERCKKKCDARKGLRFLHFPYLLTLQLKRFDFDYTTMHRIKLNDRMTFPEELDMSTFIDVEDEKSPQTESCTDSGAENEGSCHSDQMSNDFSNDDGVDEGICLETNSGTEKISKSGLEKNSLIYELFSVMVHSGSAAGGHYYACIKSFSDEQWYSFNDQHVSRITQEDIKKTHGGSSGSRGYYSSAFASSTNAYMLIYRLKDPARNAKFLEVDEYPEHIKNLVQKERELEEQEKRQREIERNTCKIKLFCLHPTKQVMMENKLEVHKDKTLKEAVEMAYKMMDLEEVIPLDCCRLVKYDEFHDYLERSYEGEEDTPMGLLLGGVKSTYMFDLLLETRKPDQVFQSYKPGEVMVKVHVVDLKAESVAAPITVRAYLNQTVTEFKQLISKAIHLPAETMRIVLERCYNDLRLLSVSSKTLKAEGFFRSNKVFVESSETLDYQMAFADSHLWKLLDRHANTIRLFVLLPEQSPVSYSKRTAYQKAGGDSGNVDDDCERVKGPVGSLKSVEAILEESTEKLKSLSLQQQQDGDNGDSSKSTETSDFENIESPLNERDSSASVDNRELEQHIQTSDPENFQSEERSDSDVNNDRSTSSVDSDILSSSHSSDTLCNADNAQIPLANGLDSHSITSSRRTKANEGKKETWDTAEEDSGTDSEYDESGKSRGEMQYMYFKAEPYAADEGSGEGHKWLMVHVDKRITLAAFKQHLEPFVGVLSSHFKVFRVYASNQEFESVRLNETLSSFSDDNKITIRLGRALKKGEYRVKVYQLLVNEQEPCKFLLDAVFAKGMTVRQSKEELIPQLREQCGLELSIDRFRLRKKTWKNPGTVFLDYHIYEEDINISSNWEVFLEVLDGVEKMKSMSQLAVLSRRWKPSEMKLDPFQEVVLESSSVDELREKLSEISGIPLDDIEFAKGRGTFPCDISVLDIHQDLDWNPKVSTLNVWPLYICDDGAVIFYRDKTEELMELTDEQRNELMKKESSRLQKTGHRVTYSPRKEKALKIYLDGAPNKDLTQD
How it was run: as §1

USP48 = target: T3, USP48 (UniProt Q86UV5)
T3 sequence (whole entry): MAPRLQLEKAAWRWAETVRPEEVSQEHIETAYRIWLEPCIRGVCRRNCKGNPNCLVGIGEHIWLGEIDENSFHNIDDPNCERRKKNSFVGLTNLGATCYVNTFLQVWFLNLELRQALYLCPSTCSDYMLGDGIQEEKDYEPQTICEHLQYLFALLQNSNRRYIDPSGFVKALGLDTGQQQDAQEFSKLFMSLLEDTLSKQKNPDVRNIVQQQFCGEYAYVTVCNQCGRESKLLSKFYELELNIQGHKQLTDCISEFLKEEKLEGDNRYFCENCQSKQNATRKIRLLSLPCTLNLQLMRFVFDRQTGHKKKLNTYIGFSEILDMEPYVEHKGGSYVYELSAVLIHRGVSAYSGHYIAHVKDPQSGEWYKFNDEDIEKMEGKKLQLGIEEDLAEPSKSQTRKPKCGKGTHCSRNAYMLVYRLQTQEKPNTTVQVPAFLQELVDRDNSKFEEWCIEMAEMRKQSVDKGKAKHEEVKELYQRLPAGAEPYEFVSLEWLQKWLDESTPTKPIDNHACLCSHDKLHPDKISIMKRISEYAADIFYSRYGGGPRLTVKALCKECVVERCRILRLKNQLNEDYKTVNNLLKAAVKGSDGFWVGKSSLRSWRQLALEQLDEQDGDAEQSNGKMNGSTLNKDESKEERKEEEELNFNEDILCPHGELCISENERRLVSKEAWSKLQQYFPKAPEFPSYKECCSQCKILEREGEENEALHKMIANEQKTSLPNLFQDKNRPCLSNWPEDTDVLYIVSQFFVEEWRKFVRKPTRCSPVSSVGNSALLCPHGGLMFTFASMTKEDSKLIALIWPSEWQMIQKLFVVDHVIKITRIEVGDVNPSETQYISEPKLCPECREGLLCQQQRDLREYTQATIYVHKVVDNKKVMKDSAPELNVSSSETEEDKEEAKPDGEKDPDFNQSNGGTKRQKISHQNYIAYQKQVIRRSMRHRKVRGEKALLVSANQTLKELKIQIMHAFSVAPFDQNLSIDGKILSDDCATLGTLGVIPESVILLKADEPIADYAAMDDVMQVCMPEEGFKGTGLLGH
How it was run: as §1

USP5 = target: T4, USP5 (UniProt P45974)
T4 sequence (whole entry): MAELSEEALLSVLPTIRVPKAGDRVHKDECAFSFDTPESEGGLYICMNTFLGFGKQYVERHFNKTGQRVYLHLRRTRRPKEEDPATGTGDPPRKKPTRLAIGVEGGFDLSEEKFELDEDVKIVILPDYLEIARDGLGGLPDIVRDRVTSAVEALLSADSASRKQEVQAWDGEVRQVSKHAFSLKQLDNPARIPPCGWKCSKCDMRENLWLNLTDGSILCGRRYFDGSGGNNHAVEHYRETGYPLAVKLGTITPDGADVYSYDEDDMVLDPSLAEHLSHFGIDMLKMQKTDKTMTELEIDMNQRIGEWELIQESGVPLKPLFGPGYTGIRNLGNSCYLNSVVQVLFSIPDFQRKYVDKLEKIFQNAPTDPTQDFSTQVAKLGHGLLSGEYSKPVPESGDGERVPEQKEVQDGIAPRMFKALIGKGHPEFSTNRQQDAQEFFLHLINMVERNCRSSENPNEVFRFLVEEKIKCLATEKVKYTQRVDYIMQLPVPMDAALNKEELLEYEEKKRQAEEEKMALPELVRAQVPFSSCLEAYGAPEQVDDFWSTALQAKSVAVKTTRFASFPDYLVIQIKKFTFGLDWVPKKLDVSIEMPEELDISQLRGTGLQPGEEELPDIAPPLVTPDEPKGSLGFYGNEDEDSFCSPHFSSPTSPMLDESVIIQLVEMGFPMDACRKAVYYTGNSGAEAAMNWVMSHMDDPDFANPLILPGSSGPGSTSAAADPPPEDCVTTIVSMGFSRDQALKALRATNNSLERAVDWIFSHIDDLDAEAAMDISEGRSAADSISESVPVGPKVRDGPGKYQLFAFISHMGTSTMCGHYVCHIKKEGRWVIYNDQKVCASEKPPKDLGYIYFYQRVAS
How it was run: as §1

USP54 = USP54 (UniProt Q70EL1)
How it was run: as §1

USP7 = USP7 (UniProt Q93009)
USP7, sequence (Q93009 whole entry, looked up): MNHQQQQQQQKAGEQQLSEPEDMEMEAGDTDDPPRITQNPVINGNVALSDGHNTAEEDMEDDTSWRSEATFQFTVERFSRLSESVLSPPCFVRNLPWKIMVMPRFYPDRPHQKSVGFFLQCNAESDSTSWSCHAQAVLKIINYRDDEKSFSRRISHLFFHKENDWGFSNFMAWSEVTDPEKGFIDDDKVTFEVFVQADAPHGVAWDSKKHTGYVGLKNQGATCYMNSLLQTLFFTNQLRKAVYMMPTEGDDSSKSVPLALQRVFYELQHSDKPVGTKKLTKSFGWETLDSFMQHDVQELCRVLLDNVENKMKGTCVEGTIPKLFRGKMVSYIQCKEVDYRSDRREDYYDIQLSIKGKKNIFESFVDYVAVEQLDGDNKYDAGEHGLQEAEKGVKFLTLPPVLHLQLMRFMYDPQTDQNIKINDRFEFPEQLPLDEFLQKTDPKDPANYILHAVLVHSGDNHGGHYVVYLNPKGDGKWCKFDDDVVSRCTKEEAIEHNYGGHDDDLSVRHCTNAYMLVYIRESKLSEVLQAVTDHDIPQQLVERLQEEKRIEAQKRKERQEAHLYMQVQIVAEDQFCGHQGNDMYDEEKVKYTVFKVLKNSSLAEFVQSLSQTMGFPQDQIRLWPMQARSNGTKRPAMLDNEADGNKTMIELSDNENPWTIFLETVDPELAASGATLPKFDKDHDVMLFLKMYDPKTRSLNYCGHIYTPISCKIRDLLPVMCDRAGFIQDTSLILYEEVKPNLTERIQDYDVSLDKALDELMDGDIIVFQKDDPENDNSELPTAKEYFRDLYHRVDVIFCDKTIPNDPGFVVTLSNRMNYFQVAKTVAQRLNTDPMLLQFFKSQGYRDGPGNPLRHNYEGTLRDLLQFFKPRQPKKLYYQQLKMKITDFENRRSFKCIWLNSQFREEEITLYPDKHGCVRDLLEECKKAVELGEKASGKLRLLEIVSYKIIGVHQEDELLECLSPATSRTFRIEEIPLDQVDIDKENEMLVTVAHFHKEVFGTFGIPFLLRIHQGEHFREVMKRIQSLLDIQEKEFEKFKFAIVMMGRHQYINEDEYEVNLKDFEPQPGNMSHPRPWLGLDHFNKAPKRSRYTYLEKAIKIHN
How it was run: as §1

USP8 = target: T5, USP8 (UniProt P40818)
T5 sequence (whole entry): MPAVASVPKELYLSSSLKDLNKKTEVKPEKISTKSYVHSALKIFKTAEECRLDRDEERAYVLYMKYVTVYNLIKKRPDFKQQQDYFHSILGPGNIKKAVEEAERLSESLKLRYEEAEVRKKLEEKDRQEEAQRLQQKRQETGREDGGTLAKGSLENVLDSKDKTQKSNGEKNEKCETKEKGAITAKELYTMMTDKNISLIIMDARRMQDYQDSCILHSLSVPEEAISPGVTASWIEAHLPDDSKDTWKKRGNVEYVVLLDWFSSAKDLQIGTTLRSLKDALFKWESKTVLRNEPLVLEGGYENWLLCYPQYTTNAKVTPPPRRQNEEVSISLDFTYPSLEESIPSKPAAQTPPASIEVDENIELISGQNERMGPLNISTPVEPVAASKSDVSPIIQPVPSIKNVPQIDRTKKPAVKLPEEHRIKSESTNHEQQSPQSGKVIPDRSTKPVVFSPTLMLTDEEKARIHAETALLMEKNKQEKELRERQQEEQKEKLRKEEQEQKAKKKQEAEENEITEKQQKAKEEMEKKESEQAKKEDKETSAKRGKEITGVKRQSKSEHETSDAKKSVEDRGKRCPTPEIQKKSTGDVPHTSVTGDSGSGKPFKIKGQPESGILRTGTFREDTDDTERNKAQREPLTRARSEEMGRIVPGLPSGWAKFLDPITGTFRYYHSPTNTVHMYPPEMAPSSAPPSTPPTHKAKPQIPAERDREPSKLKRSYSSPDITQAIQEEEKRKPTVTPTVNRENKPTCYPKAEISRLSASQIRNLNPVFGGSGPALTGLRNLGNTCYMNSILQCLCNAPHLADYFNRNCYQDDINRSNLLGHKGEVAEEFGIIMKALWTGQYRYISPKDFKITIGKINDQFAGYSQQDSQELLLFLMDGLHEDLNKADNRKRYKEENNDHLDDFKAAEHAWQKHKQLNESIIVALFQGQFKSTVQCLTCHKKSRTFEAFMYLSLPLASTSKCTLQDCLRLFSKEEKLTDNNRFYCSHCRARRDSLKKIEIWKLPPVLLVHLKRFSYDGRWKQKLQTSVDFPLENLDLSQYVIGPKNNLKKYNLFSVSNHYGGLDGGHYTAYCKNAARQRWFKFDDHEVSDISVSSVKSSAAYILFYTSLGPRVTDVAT
How it was run: as §1

USP9X = USP9X (UniProt Q93008)
USP9X, sequence (Q93008 whole entry): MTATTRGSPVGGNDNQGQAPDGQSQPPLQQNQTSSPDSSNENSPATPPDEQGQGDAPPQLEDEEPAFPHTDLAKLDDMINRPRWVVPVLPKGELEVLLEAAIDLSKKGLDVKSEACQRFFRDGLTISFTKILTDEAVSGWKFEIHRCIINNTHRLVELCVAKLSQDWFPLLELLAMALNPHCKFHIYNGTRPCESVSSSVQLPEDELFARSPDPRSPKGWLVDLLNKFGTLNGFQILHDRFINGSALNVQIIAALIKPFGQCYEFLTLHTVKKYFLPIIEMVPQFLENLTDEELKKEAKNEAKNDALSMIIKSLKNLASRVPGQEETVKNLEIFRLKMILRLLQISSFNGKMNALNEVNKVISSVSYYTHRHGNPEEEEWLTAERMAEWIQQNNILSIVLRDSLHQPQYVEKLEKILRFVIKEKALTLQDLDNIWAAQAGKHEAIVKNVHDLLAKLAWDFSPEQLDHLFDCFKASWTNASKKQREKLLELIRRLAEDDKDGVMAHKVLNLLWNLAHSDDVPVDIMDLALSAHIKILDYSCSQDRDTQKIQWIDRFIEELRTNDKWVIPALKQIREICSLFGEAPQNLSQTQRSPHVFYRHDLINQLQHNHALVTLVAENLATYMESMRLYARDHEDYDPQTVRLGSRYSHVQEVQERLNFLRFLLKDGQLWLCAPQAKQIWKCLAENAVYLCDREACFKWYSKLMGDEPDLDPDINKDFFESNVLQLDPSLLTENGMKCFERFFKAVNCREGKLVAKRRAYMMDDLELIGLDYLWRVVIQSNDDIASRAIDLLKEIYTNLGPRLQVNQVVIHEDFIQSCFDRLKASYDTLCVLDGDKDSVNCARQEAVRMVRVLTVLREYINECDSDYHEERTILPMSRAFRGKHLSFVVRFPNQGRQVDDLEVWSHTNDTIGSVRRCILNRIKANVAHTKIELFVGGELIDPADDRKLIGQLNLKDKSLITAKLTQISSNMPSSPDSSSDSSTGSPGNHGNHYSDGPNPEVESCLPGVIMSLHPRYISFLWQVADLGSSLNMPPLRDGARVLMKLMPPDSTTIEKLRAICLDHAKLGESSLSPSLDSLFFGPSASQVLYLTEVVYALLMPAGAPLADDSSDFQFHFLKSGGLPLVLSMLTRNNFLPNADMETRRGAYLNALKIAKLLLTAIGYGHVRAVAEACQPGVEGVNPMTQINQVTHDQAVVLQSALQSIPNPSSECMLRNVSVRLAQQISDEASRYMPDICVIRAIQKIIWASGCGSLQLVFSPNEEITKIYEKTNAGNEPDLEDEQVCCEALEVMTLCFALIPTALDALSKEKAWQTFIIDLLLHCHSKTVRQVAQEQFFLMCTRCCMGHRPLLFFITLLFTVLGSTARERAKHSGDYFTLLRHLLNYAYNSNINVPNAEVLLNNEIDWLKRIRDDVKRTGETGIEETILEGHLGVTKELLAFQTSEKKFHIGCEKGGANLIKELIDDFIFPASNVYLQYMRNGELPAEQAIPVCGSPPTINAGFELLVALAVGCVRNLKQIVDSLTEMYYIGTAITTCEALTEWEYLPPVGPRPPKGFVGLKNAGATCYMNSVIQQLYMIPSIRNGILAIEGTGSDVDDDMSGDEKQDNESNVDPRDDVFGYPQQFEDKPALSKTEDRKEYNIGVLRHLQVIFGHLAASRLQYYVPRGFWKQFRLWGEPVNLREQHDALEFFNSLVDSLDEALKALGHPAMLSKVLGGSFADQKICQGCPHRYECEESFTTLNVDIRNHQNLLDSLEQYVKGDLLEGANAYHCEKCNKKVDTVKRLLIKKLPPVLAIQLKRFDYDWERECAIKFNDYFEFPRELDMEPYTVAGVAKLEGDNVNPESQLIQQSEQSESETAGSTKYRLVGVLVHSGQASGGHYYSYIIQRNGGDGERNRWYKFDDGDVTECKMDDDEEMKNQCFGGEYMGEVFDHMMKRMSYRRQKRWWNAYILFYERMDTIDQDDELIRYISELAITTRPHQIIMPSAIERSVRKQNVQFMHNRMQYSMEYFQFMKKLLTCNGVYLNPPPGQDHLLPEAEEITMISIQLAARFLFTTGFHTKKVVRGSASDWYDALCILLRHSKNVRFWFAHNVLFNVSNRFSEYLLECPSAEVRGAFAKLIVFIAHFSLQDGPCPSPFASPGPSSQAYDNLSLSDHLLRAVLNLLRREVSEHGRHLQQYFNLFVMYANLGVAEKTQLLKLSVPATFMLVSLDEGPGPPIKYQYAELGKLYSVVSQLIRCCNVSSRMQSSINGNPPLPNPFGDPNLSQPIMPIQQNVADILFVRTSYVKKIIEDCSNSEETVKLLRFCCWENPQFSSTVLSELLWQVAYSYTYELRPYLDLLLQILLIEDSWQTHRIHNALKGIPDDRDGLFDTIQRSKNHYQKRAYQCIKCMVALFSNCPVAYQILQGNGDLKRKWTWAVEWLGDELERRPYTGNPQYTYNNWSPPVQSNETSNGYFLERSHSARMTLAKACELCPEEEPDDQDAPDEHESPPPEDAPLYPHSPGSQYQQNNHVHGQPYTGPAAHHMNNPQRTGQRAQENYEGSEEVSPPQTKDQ
How it was run: as §1

UniProt O00487 = target: UniProt O00487
UniProt O00487, sequence (O00487 whole entry): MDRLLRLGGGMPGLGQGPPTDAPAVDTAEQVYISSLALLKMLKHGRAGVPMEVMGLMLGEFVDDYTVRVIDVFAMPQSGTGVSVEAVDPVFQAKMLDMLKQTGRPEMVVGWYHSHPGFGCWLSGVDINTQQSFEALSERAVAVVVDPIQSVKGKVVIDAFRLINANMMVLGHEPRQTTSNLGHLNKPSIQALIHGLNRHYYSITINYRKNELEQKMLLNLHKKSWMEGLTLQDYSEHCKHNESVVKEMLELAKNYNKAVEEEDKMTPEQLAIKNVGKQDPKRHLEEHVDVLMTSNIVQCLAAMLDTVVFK
How it was run: as §1

Measured: log2 ratio of Biotin-Ahx-Ub-VS probe labelling

Cc1cccc(NC(=O)[C@@H]2CCCN2C(=O)CCl)n1
inactive: USP42 0.315 | USP46 -0.247 | USP47 -0.448 | USP48 -0.474 | USP5 0.305 | USP54 0.236 | USP7 -0.502 | USP8 -0.358 | USP9X -0.337 | UniProt O00487 -0.177

From the supplement of paper PMC11732987, “Enantioselective OTUD7B fragment discovery through chemoproteomics screening and high-throughput optimisation” (Communications Chemistry, 2025)
